PubChem BioAssay AID1159580 (chemical genetic matrix, 2015)
About 2,000 (36%) of roughly 5,500 compounds were called active. Inconclusive results (about 18%) are left out. No stated cut-off is given here; in the data, active means normalized growth mostly below about 0.91 (no sharp cut-off); inconclusive means no clear call, values can overlap the other calls; inactive means mostly above about 0.92. The list shows a part of the results.

Experiment: chemical genetic growth profiling, strain panel (AID 1159580);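 further: tested at 20 µM; growth read once vehicle control cultures reached saturation at 30 °C; 1 = growth at the plate median or of vehicle wells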
Details: growth OD
[1] = S. cerevisiae deletion strains, locus YAR019C, strain CDC15, stronger effect = lower value
[2] = S. cerevisiae deletion strains, locus YBL105C, strain PKC1, stronger effect = lower value
[3] = S. cerevisiae deletion strains, locus YBR135W, strain CKS1, stronger effect = lower value
[4] = S. cerevisiae deletion strains, locus YBR136W, strain MEC1, stronger effect = lower value
[5] = S. cerevisiae deletion strains, locus YBR160W, strain CDC28, stronger effect = lower value
[6] = S. cerevisiae deletion strains, locus YDL017W, strain CDC7, stronger effect = lower value
[7] = S. cerevisiae deletion strains, locus YDL028C, strain MPS1, stronger effect = lower value
[8] = S. cerevisiae deletion strains, locus YDL101C, strain DUN1, stronger effect = lower value
[9] = S. cerevisiae deletion strains, locus YDL108W, strain KIN28, stronger effect = lower value
[10] = S. cerevisiae deletion strains, locus YDL132W, strain cdc53, stronger effect = lower value
[11] = S. cerevisiae deletion strains, locus YDL214C, strain PRR2, stronger effect = lower value
[12] = S. cerevisiae deletion strains, locus YDR052C, strain DBF4, stronger effect = lower value
[13] = S. cerevisiae deletion strains, locus YDR054C, strain cdc34, stronger effect = lower value
[14] = S. cerevisiae deletion strains, locus YDR226W, strain ADK1, stronger effect = lower value
[15] = S. cerevisiae deletion strains, locus YDR477W, strain SNF1, stronger effect = lower value
[16] = S. cerevisiae deletion strains, locus YER123W, strain YCK3, stronger effect = lower value
[17] = S. cerevisiae deletion strains, locus YER133W, strain GLC7, stronger effect = lower value
[18] = S. cerevisiae deletion strains, locus YFL009W, strain cdc4, stronger effect = lower value
[19] = S. cerevisiae deletion strains, locus YFL029C, strain CAK1, stronger effect = lower value
[20] = S. cerevisiae deletion strains, locus YFR003C, strain YPI1, stronger effect = lower value
[21] = S. cerevisiae deletion strains, locus YFR019W, strain FAB1, stronger effect = lower value
[22] = S. cerevisiae deletion strains, locus YFR028C, strain CDC14, stronger effect = lower value
[23] = S. cerevisiae deletion strains, locus YGR040W, strain KSS1, stronger effect = lower value
[24] = S. cerevisiae deletion strains, locus YGR052W, strain FMP48, stronger effect = lower value
[25] = S. cerevisiae deletion strains, locus YGR092W, strain DBF2, stronger effect = lower value
[26] = S. cerevisiae deletion strains, locus YHR030C, strain SLT2, stronger effect = lower value
[27] = S. cerevisiae deletion strains, locus YHR079C, strain IRE1, stronger effect = lower value
[28] = S. cerevisiae deletion strains, locus YHR082C, strain KSP1, stronger effect = lower value
[29] = S. cerevisiae deletion strains, locus YHR205W, strain SCH9, stronger effect = lower value
[30] = S. cerevisiae deletion strains, locus YIL147C, strain SLN1, stronger effect = lower value
[31] = S. cerevisiae deletion strains, locus YJL095W, strain BCK1, stronger effect = lower value
[32] = S. cerevisiae deletion strains, locus YJL128C, strain PBS2, stronger effect = lower value
[33] = S. cerevisiae deletion strains, locus YJL157C, strain FAR1, stronger effect = lower value
[34] = S. cerevisiae deletion strains, locus YJR016C, strain ILV3, stronger effect = lower value
[35] = S. cerevisiae deletion strains, locus YJR066W, strain TOR1 (second series), stronger effect = lower value
[36] = S. cerevisiae deletion strains, locus YJR066W, strain TOR1, stronger effect = lower value
[37] = S. cerevisiae deletion strains, locus YKL048C, strain ELM1, stronger effect = lower value
[38] = S. cerevisiae deletion strains, locus YKL067W, strain YNK1, stronger effect = lower value
[39] = S. cerevisiae deletion strains, locus YKL101W, strain HSL1, stronger effect = lower value
[40] = S. cerevisiae deletion strains, locus YKL193C, strain SDS22, stronger effect = lower value
[41] = S. cerevisiae deletion strains, locus YKL203C, strain TOR2, stronger effect = lower value
[42] = S. cerevisiae deletion strains, locus YLR113W, strain HOG1, stronger effect = lower value
[43] = S. cerevisiae deletion strains, locus YLR133W, strain CKI1, stronger effect = lower value
[44] = S. cerevisiae deletion strains, locus YLR403W, strain SFP1, stronger effect = lower value
[45] = S. cerevisiae deletion strains, locus YML070W, strain DAK1, stronger effect = lower value
[46] = S. cerevisiae deletion strains, locus YMR001C, strain CDC5, stronger effect = lower value
[47] = S. cerevisiae deletion strains, locus YMR205C, strain PFK2 (second series), stronger effect = lower value
[48] = S. cerevisiae deletion strains, locus YMR277W, strain FCP1, stronger effect = lower value
[49] = S. cerevisiae deletion strains, locus YNL006W, strain LST8, stronger effect = lower value
[50] = S. cerevisiae deletion strains, locus YNL020C, strain ARK1, stronger effect = lower value
[51] = S. cerevisiae deletion strains, locus YNL161W, strain CBK1, stronger effect = lower value
[52] = S. cerevisiae deletion strains, locus YNL183C, strain NPR1, stronger effect = lower value
[53] = S. cerevisiae deletion strains, locus YNL207W, strain RIO2, stronger effect = lower value
[54] = S. cerevisiae deletion strains, locus YNL222W, strain SSU72, stronger effect = lower value
[55] = S. cerevisiae deletion strains, locus YNL307C, strain MCK1 (second series), stronger effect = lower value
[56] = S. cerevisiae deletion strains, locus YOL078W, strain AVO1, stronger effect = lower value
[57] = S. cerevisiae deletion strains, locus YOL136C, strain PFK27, stronger effect = lower value
[58] = S. cerevisiae deletion strains, locus YOR061W, strain CKA2, stronger effect = lower value
[59] = S. cerevisiae deletion strains, locus YOR119C, strain RIO1, stronger effect = lower value
[60] = S. cerevisiae deletion strains, locus YOR231W, strain MKK1, stronger effect = lower value
[61] = S. cerevisiae deletion strains, locus YOR329C, strain SCD5, stronger effect = lower value
[62] = S. cerevisiae deletion strains, locus YPL031C, strain PHO85, stronger effect = lower value
[63] = S. cerevisiae deletion strains, locus YPL153C, strain RAD53, stronger effect = lower value
[64] = S. cerevisiae deletion strains, locus YPL204W, strain HRR25, stronger effect = lower value
[65] = S. cerevisiae deletion strains, locus YPL209C, strain IPL1, stronger effect = lower value
[66] = S. cerevisiae deletion strains, locus YPL256C, strain CLN2, stronger effect = lower value
[67] = S. cerevisiae deletion strains, locus YPR025C, strain CCL1, stronger effect = lower value
[68] = S. cerevisiae deletion strains, locus YPR106W, strain ISR1, stronger effect = lower value
[69] = S. cerevisiae deletion strains, locus YPR111W, strain DBF20, stronger effect = lower value
[70] = S. cerevisiae deletion strains, strain NNK1, stronger effect = lower value
[71] = S. cerevisiae deletion strains, strain TSCII, stronger effect = lower value
[72] = S. cerevisiae deletion strains, locus YAL013W, strain DEP1, stronger effect = lower value
[73] = S. cerevisiae deletion strains, locus YBR229C, strain ROT2, stronger effect = lower value
[74] = S. cerevisiae deletion strains, locus YDL134C, strain PPH21, stronger effect = lower value
[75] = S. cerevisiae deletion strains, locus YDR150W, strain NUM1, stronger effect = lower value
[76] = S. cerevisiae deletion strains, locus YEL061C, strain CIN8, stronger effect = lower value
[77] = S. cerevisiae deletion strains, locus YGR078C, strain PAC10, stronger effect = lower value
[78] = S. cerevisiae deletion strains, locus YHR087W, strain rtc3, stronger effect = lower value
[79] = S. cerevisiae deletion strains, locus YJR043C, strain POL32, stronger effect = lower value
[80] = S. cerevisiae deletion strains, locus YJR075W, strain HOC1, stronger effect = lower value
[81] = S. cerevisiae deletion strains, locus YLR039C, strain RIC1, stronger effect = lower value
[82] = S. cerevisiae deletion strains, locus YLR058C, strain SHM2 (second series), stronger effect = lower value
[83] = S. cerevisiae deletion strains, locus YLR085C, strain ARP6, stronger effect = lower value
[84] = S. cerevisiae deletion strains, locus YLR262C, strain YPT6, stronger effect = lower value
[85] = S. cerevisiae deletion strains, locus YML094W, strain GIM5, stronger effect = lower value
[86] = S. cerevisiae deletion strains, locus YMR219W, strain ESC1, stronger effect = lower value
[87] = S. cerevisiae deletion strains, locus YMR263W, strain SAP30, stronger effect = lower value
[88] = S. cerevisiae deletion strains, locus YNL153C, strain GIM3, stronger effect = lower value
[89] = S. cerevisiae deletion strains, locus YNL298W, strain CLA4 (second series), stronger effect = lower value
[90] = S. cerevisiae deletion strains, locus YNL322C, strain KRE1, stronger effect = lower value
[91] = S. cerevisiae deletion strains, locus YNR030W, strain Alg12, stronger effect = lower value
[92] = S. cerevisiae deletion strains, locus YPL055C, strain LGE1, stronger effect = lower value
[93] = S. cerevisiae deletion strains, locus YPL241C, strain CIN2, stronger effect = lower value
[94] = S. cerevisiae deletion strains, locus YPR135W, strain CTF4, stronger effect = lower value
[95] = S. cerevisiae strains, strain wild type, stronger effect = lower value

Measured: normalized growth

COc1ccc(Br)c(C(=O)/C(C#N)=C/c2cccs2)c1
active: [1] 0.765 | [8] 0.676 | [10] 0.871 | [11] 0.221 | [13] 0.696 | [15] 0.197 | [16] 0.122 | [17] 0.187 | [18] 0.861 | [19] 0.724 | [21] 0.149 | [23] 0.229 | [24] 0.205 | [25] 0.178 | [26] 0.125 | [27] 0.132 | [28] 0.15 | [29] 0.0479 | [31] 0.146 | [33] 0.181 | [35] 0.252 | [36] 0.146 | [37] 0.234 | [38] 0.262 | [39] 0.307 | [40] 0.787 | [41] 0.2 | [42] 0.23 | [43] 0.224 | [44] 0.081 | [45] 0.177 | [47] 0.287 | [48] 0.814 | [49] 0.875 | [50] 0.22 | [51] 0.836 | [52] 0.151 | [54] 0.861 | [55] 0.169 | [56] 0.722 | [57] 0.139 | [58] 0.344 | [59] 0.249 | [60] 0.187 | [62] 0.179 | [63] 0.198 | [64] 0.189 | [66] 0.16 | [68] 0.886 | [70] 0.676 | [71] 0.736
inactive: [2] 0.94 | [3] 0.903 | [4] 0.922 | [5] 0.921 | [6] 0.921 | [7] 0.909 | [9] 0.904 | [12] 0.929 | [14] 0.908 | [20] 0.918 | [22] 0.913 | [30] 0.919 | [32] 0.874 | [34] 0.915 | [46] 0.921 | [53] 0.917 | [61] 0.929 | [65] 0.926 | [67] 0.914 | [69] 0.935

COc1ccc(OC)c(CNC(=O)Cc2cccs2)c1
inactive: [72] 1.01 | [73] 1.03 | S. cerevisiae deletion strains, locus YCL061C, strain MRC1, stronger effect = lower value 1.03 | [8] 1.05 | [74] 0.997 | [75] 0.993 | [76] 0.995 | [77] 1.04 | [26] 1.04 | [78] 0.952 | [79] 1.03 | [80] 0.998 | [81] 1.04 | [82] 0.988 | [83] 0.994 | [84] 1.01 | [85] 0.962 | [86] 0.996 | [87] 1.01 | [88] 1.03 | [89] 1 | [90] 1 | [91] 1 | [92] 0.961 | [93] 0.983 | [94] 1.06 | [95] 1.01

Cc1ccc(NC(=O)CC#N)c(C)c1
inactive: [72] 1.01 | [73] 1 | [8] 0.979 | [74] 1.01 | [75] 0.895 | [76] 1.03 | [77] 1.01 | S. cerevisiae deletion strains, locus YGR229C, strain SMI1, stronger effect = lower value 0.986 | [26] 0.959 | [78] 0.995 | [79] 0.96 | [80] 1.04 | S. cerevisiae deletion strains, locus YKL190W, strain CNB1, stronger effect = lower value 0.998 | [81] 0.974 | [82] 1 | [83] 1.05 | [84] 0.973 | [85] 1.04 | [86] 1.02 | [87] 0.998 | S. cerevisiae deletion strains, locus YMR307W, strain GAS1, stronger effect = lower value 1.03 | [88] 1.01 | [89] 0.988 | [90] 1.01 | [91] 1.02 | S. cerevisiae deletion strains, locus YOL006C, strain TOP1, stronger effect = lower value 0.951 | [92] 1.1 | [93] 1.03 | [94] 1.01 | [95] 0.976

O=C(Nc1ccc(SC(F)(F)F)cc1)Nc1ccc(Oc2cccc(C(F)(F)F)c2)nc1
inactive: [1] 0.995 | [2] 0.989 | [3] 0.992 | [4] 0.987 | [5] 0.992 | [6] 0.996 | [7] 0.988 | [8] 0.997 | [9] 0.993 | [10] 0.995 | [11] 0.941 | [12] 0.996 | [13] 0.994 | [14] 0.987 | [15] 0.982 | [16] 0.949 | [17] 0.95 | [18] 0.988 | [19] 0.996 | [20] 0.991 | [21] 0.921 | [22] 0.999 | [23] 0.975 | [24] 0.973 | [25] 0.995 | [27] 0.883 | [28] 1.05 | [29] 0.957 | [30] 0.994 | [31] 0.975 | [32] 0.946 | [33] 0.937 | [34] 1 | [35] 1.02 | [36] 1.02 | [37] 0.972 | [38] 0.956 | [39] 0.949 | [40] 1 | [41] 0.991 | [42] 0.873 | [43] 0.954 | [44] 0.977 | [45] 0.964 | [46] 0.996 | [47] 0.974 | [48] 0.996 | [49] 0.989 | [50] 0.947 | [51] 0.984 | [52] 1.01 | [53] 0.996 | [54] 0.991 | [55] 0.884 | [56] 1 | [57] 0.907 | [58] 0.983 | [59] 1.03 | [60] 0.958 | [61] 0.984 | [62] 0.97 | [63] 0.99 | [64] 0.958 | [65] 0.992 | [66] 0.897 | [67] 0.988 | [68] 0.992 | [69] 0.972 | [70] 0.999 | [71] 1
active: [26] 0.769
